Compounds with a hit are over-represented: about 5.7% of the library has one in this group of screens.
MPTP block – permeability transition pore inhibition. isolated mouse mitochondria, Ca2+ swelling absorbance, 30 min. inhibition, % at 10 µM. 1.4% of 360,000 active;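 active = inhibition of 50% or more, scaled per plate between neutral and stimulator controls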;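 also: 0% = DMSO wells given calcium and 100% = 1 mM EGTA wells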
Myeloid diff MLP – promotes myeloid progenitor differentiation | ER-HoxA9 myeloid progenitors, lysozyme-GFP differentiation, flow cytometry | calls only at 10 µM | 1% of 360,000 active;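 active = normalized GFP-positive differentiation at or above the plate's own cutoff, the solvent-only control mean plus 3 SD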;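 also: cells exposed to compound for four days before flow analysis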
FAS-TE inh – inhibitors of human fatty acid synthase thioesterase domain; recombinant FAS-TE, OMFH fluorogenic substrate, fluorescence endpoint; inhibition, % at 15 µM; 0.67% of 360,000 active; AID 602261; P49327;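 active = compounds whose normalised, plate-corrected inhibition of enzyme fluorescence in the single-dose primary screen is 50% or more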;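 also: 0% = DMSO with enzyme and 100% = substrate without enzyme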
Target sequence (P49327 whole entry, looked up, the tested form may be a part): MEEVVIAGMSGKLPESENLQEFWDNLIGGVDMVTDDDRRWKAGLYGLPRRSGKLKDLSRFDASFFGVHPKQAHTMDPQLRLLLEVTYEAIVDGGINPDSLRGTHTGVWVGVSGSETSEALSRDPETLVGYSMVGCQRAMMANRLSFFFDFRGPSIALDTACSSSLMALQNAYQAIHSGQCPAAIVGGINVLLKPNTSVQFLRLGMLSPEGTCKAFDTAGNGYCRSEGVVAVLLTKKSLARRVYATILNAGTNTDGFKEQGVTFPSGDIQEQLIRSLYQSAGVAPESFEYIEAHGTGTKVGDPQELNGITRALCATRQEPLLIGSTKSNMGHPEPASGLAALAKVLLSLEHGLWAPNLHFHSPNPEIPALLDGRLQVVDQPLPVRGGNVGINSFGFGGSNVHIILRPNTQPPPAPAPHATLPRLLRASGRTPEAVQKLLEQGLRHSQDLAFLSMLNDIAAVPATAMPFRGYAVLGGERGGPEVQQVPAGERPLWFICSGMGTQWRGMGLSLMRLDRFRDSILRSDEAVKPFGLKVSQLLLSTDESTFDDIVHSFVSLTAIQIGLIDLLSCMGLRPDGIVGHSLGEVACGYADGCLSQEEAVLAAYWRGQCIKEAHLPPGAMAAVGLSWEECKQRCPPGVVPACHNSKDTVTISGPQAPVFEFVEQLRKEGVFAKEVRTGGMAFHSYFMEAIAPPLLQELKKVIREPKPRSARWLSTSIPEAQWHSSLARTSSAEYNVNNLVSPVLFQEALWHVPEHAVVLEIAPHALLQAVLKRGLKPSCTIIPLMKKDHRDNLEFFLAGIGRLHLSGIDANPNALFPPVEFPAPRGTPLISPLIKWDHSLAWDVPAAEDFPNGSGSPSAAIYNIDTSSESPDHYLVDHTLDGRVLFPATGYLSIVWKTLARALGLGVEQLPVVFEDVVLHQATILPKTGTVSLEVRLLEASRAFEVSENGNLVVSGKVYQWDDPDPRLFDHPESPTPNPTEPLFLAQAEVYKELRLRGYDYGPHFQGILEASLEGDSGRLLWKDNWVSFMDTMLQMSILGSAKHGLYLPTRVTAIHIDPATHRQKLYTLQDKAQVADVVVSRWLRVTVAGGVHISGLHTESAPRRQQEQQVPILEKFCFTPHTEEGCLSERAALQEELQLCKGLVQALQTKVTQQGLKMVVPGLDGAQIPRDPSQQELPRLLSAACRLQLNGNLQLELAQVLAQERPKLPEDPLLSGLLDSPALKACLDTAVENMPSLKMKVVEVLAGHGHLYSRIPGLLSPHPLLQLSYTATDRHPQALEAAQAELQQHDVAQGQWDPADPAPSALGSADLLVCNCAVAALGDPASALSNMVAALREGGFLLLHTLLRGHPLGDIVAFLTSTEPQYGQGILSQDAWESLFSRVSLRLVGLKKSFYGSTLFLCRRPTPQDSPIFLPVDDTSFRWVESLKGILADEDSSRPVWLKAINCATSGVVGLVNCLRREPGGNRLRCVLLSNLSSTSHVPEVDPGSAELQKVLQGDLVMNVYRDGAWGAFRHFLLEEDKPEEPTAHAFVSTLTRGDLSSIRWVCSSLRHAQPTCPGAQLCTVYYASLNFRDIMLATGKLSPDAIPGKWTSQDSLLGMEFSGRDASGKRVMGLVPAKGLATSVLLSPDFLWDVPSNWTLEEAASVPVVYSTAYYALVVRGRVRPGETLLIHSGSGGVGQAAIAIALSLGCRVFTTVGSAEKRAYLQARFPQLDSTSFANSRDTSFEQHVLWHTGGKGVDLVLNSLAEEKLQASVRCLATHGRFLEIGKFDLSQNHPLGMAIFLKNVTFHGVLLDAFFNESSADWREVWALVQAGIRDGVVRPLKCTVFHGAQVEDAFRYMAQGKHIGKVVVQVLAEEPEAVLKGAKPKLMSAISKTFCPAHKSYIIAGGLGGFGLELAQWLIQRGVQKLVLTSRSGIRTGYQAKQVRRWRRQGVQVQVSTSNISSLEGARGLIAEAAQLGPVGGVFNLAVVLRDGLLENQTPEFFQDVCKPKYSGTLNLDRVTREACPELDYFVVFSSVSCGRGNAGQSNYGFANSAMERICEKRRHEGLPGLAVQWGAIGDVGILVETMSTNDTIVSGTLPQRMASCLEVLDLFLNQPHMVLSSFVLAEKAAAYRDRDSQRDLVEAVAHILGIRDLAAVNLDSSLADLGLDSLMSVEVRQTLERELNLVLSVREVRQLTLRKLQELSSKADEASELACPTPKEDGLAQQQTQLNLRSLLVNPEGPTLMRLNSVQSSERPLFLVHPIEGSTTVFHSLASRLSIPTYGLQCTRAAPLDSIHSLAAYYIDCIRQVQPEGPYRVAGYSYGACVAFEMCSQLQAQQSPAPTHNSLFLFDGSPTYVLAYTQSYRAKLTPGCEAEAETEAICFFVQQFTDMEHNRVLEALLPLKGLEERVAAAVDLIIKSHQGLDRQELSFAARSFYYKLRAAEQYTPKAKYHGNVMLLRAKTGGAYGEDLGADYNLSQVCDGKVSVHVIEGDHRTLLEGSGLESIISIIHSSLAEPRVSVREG
NR3A LBD binder – NR3A (human) ligand-binding domain modulation. Tm shift relative to glycine control, % at 25 µM. 2.5% of 340,000 active. NR3A LBD differential scanning fluorimetry, Tm shift; 0% = protein alone, 100% = glycine-bound protein;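 active = melting temperature shift of at least 10% of the positive control shift, at one fixed dose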
rCAG binder – molecules binding r(CAG) RNA repeats; AID 651821; 1.3% of 370,000 active; inhibition, % at 3 µM; r(CAG) RNA repeat, TO-PRO-1 dye displacement fluorescence;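 active = inhibition above the plate cutoff, the mean of all test compounds on that plate plus 3 SD, cut at about 35% in these data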;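 also: 0% = DMSO alone and 100% = 100 µM mitoxantrone as full dye displacement; higher means more dye released from RNA so lower well fluorescence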
Active calls of the source: *; i = inactive; ? = inconclusive; . = not tested or not shown; + = active, no number.

SMILES | MPTP block | Myeloid diff MLP | FAS-TE inh | NR3A LBD binder | rCAG binder
O=C(Cc1ccc([N+](=O)[O-])cc1)c1ccccc1 | -2 | + | 2 | 2 | 4
COc1cc(OC)cc(C(=O)NC(=S)Nc2ccc(Cl)c(C(=O)O)c2)c1 | -1 | i | 2 | -6 | 14
Nc1ccc(F)c(CN2CCN(c3ncc(Cc4ccccc4)cn3)CC2)c1 | . | . | . | . | 3
COC(=O)c1ccc(C)c(NC(=O)Cc2coc3cc(OC)ccc23)c1 | 0 | + | 4 | -31 | 8
O=C(N/N=C/c1c[nH]c2ccccc12)c1ccc([N+](=O)[O-])cc1Cl | 2 | i | 13 | 4 | .
COc1ccc(Cl)cc1-c1nc(-c2ccc(NC(=O)c3ccncc3)cc2)no1 | -2 | i | 2 | 26* | 4
CCOc1ccc(C(=O)CCc2nc3ccccc3s2)cc1 | 1 | i | 19 | -4 | -4
CCCCC(=O)N1C/C=C\C(c2ccc(OC)cc2)N(Cc2ccc(F)cc2)C(=O)[C@H]1Cc1ccccc1 (stereo not given in full) | 0 | i | 20 | -2 | .
Cc1ccc2nc(-c3ccc(NC(=O)C(C)N4C(=O)c5ccccc5C4=O)cc3)sc2c1 (stereo not given) | 5 | i | 29 | 16* | 13
Cc1ccccc1C(C(=O)NC1CCCC1)N(C(=O)Cc1cccs1)c1ccc2c(c1)OCCO2 (stereo not given) | 1 | i | 54* | -4 | -4
CCOC(=O)c1cnc2c(C)c(C)ccc2c1NCCN1CCOCC1 | 2 | i | -2 | 1 | -7
CCCCCN1CC(=O)N2C(C)c3[nH]c4ccccc4c3C[C@H]2C1=O (stereo not given in full) | 2 | + | 0 | -2 | 2
N#C/C(=C\c1ccc(N2CCCCC2)o1)C(=O)Nc1cccc(Br)c1 | 4 | + | -117 | 0 | -18
CC(COc1ccc(Cl)cc1)CN1CCC(C(O)(c2ccccc2)c2ccccc2)CC1 (stereo not given) | . | . | . | . | 2
Cc1ccc(C)c(-c2cc(C(=O)Nc3sc(C)c(C)c3C(N)=O)c3ccccc3n2)c1 | 2 | ? | 37 | 14* | 15
COC(=O)C1=C(C)N(Cc2ccc(C(F)(F)F)cc2)C(=NCc2ccccc2C(F)(F)F)NC1c1ccccc1C(F)(F)F (stereo not given) | . | . | . | . | 0
CC(Cc1ccccc1)N/C=C1/CC(=O)NC1=O (stereo not given) | -1 | i | -7 | 14* | 2
CCn1cc(/C=N\NC(=O)C2(C)CC2(Cl)Cl)c(C)n1 (stereo not given) | 0 | i | -17 | -3 | 1
O=[N+]([O-])c1ccc(CSc2nnc(-c3cccc(Cl)c3)n2Cc2ccco2)cc1 | . | . | . | . | 6
Nc1ccc(C(=O)CC(=O)Nc2ccc(Cl)cc2)cc1 | -1 | i | -1 | 12* | 9
O=C(O)c1cc(-c2ccc(Cl)cc2)n[nH]1 | -2 | i | -5 | 1 | 3
Cc1cc(NC(=O)CSc2nc(CCC3CCCC3)nc3ccccc23)no1 | 0 | + | 13 | -3 | 1
COC(=O)c1ccc(C[n+]2ccccc2)cc1 | 1 | i | 1 | 3 | 8
COc1ccc(NC(=O)CN(C)Cc2c(F)cccc2Cl)cc1S(=O)(=O)N1CCCCC1 | 0 | i | 4 | 1 | -1
Cc1cc(NS(=O)(=O)c2ccc(NC(=S)NC(=O)c3ccc(F)cc3)cc2)no1 | -3 | i | -11 | 14* | 28
SMILES | MPTP block | Myeloid diff MLP | FAS-TE inh | NR3A LBD binder | rCAG binder
CC(C)COC(=O)NCCCOC(=O)Nc1ccccc1 | -3 | i | -4 | -6 | -3
CCN1CCN(Cc2ccc(NC(=O)Nc3ccccc3)cc2)CC1 | 1 | i | -8 | -1 | .
O=C(COC(=O)COc1ccc(Br)cc1)NCCC1=CCCCC1 | 0 | i | -5 | 12* | -3
CCC(C)[C@H](NC(=O)NCc1cccnc1)C(=O)OC (stereo not given in full) | 2 | i | -4 | 2 | -2
Cc1cc2[nH]c3c4ccccc4nc(C)c3c2cc1C | 14 | . | 24 | 10* | 25
COc1ccc(NC(=S)Nc2ccc(F)cc2)c(OC)c1 | 0 | i | -9 | 0 | -1
O=C(Nc1ccc(OCc2ccccc2)cc1)c1cccc([N+](=O)[O-])c1 | 8 | i | 4 | 27* | 3
C=CCn1c(SCC(=O)Nc2ccccc2OCC)nnc1-c1ccc(C(C)(C)C)cc1 | . | . | . | . | 0
CCOC(=O)CSc1nc2c(sc(=S)n2-c2ccccc2OC)c(=O)n1Cc1ccco1 | 3 | i | 26 | 19* | 7
CC(C)C[C@H](NC(=O)N1CCOCC1)C(=O)N1CCC[C@H]1C(=O)NCc1ccccc1 | . | . | . | . | 1

Source: PubChem
